Test [1] is described as follows: Nuclear factor erythroid 2-related factor 2/antioxidant responsive element (Nrf2/ARE) small molecule agonists: qHTS cell viability counter screen in human keratinocytes (AID 1919968; active = well fitted curve in the direction sought with a large enough effect in the repeat runs; an effect the other way counts as inactive or inconclusive; note: nearly all actives have a fitted effect of over 55% in size). The procedure, abridged:
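Cytotoxicity was multiplexed with the Nrf2/ARE luciferase assay in the same wells. Stably transfected HaCaT keratinocytes were treated with test compounds for 23 h at 37 C. Cell viability was then measured by CellTiter-Fluor fluorescence.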
For orientation: Quantitative high-throughput screening tests each substance at several concentrations.

A short description of test [2]: Nuclear factor erythroid 2-related factor 2/antioxidant responsive element (Nrf2/ARE) small molecule agonists: luciferase reporter gene qHTS assay in human keratinocytes (AID 1919969). Note: nearly all actives have a fitted effect of over 35% in size. For orientation: Reporter assays use an easily measured gene product as a stand-in for the process of interest.
In test [3] the target is Gonadotropin-releasing hormone receptor (Homo sapiens) (UniProt P30968). Kind of test: Human gonadotropin-releasing hormone receptor (GnRHR) small molecule agonists, calcium flux assay in GnRHR-HEK293 cells (AID 1920063). Note: nearly all actives have a fitted effect of over 35% in size. The procedure, abridged: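 Agonist activity was measured as intracellular calcium flux in HEK293 cells engineered to stably express human GnRHR. After dye loading for 1 hour at 37 C, compounds in DMSO were added and fluorescence was followed for 3 minutes.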
(In general: Calcium flux is commonly read through the fluorescence of an indicator in the cells.)

Test [4] addresses KiSS-1 receptor (Homo sapiens) (UniProt Q969F8). The experiment in a line: Human kisspeptin (KISS1R) small molecule agonists, calcium flux assay in KISS1R-HEK293 cells (AID 1920064; active = well fitted curve in the direction sought with a large enough effect in the repeat runs; an effect the other way counts as inactive or inconclusive). Put shortly: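 Agonist activity is monitored as intracellular calcium rise in engineered HEK293 cells carrying human KISS1R. Cells are dye-loaded for 1 h at 37 C before compound addition, and fluorescence is recorded for 3 min.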

Test [5] can be described thus: G protein-coupled receptor (GPCR) small molecule agonists, calcium flux assay: HEK293 wild type cell line counter screen (AID 1920065). Put shortly:
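Seed cells, incubate 18 h (37 C, 5% CO2); add calcium dye, 1 h at 37 C; pin-transfer compounds, ATP control or DMSO; read fluorescence 480/540 nm each second for 3 min.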

The nature of test [6]: p53 small molecule agonists, cell-based qHTS assay with human liver microsomes (AID 1963577).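 For activation: p53 response element beta-lactamase reporter cells with liver microsomes plus NADPH.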 Note: potency is the fitted concentration of half-maximal effect. The procedure, abridged: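 Reporter activation was measured by LiveBLAzer fluorescence intensity in p53RE-bla cells, which had been exposed to compounds for 16 h at 37 C alongside 0.5 mg/mL human liver microsomes and 0.5 mg/mL NADPH (final concentrations).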
Test [7] in a line: p53 small molecule agonists, cell-based qHTS assay with rat liver microsomes (AID 1963578). The procedure, abridged:
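Compound in DMSO added to p53RE-bla cells 5 h post-plating; rat microsomes/NADPH 0.5 mg/mL final; 16 h, 37 C; LiveBLAzer 2 h RT.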

Test [8] is described as follows: p53 small molecule agonists, cell-based qHTS assay with human liver microsomes: qHTS cell viability counter screen (AID 1963579). Note: nearly all actives have a fitted effect of over 45% in size. Put shortly:
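HLM-supplemented (0.5 mg/mL final) and NADPH-supplemented (0.5 mg/mL final) p53RE-bla cultures, 4,000 cells per well, were dosed with compounds in DMSO for 16 h at 37 C; luminescent ATP detection (CellTiter-Glo, 30 min, room temperature) quantified surviving cells.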

Test [9] can be described thus: p53 small molecule agonists, cell-based qHTS assay with rat liver microsomes: qHTS cell viability counter screen (AID 1963580). Note: nearly all actives have a fitted effect of over 45% in size. Put shortly:
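Rat liver microsome (0.5 mg/mL final) and NADPH (0.5 mg/mL final) co-incubation with compounds for 16 h at 37 C on HCT-116 p53RE-bla cells; cytotoxicity taken from intracellular ATP luminescence.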

A short description of test [10]: p53 small molecule agonists, cell-based qHTS assay: qHTS cell viability counter screen (AID 1963581). Note: nearly all actives have a fitted effect of over 45% in size. The procedure, abridged: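 Viability was counter-screened in parallel with the p53 agonist reporter by measuring intracellular ATP luminescence in the same HCT-116 p53RE-bla wells after 16 h compound treatment at 37 C.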
Test [11] is described as follows: p53 small molecule agonists, cell-based qHTS assay (AID 1963582; active = well fitted activation curve with a large enough effect in the signal ratio in the repeat runs, not every such curve was filed as active; the % refers to the signal ratio). The procedure, abridged: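 Cells carrying a p53-responsive bla reporter are treated with test compounds for 16 h at 37 C; beta-lactamase activity is then detected with LiveBLAzer B/G FRET substrate after 2 h at room temperature.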
Test [12] in a line: cAMP Responsive Elements (CRE) small molecule agonists, cell-based qHTS assay (AID 1963590). Put shortly: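 Cells carrying a CRE-driven beta-lactamase reporter (HEK 293T) are seeded, incubated overnight (18 h), and treated with test compounds for 3 h at 37 C; reporter activity is then detected with a FRET substrate after 2 h at room temperature.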
A short description of test [13]: cAMP Responsive Elements (CRE) small molecule antagonists, cell-based qHTS assay (AID 1963591; active = well fitted inhibition curve with a large enough effect in the signal ratio in the repeat runs, not every such curve was filed as active; the % refers to the signal ratio). The procedure, abridged:
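Cells (CRE-bla HEK 293T, DMEM with 10% dialyzed FBS and 25 mM HEPES) are seeded and incubated 18 h. Compounds are added with NKH477 agonist at 0.25 uM final for 3 h, then FRET substrate for 2 h.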

For test [14], the target named is Beta-2 adrenergic receptor (Homo sapiens) (UniProt P07550). Kind of test: Adrenergic beta2 receptor (ADRB2) small molecule antagonists, cell-based qHTS assay (AID 1963592). Note: series mostly up to about 92 µM; nearly all actives have a fitted effect of over 50% in size. Put shortly:
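Assay format: CHO-ADRB2 cells, 18-20hr seeding at 37C/5% CO2, then compound plus 1nM isoproterenol agonist mix for 0.5hr RT. Homogeneous time-resolved fluorescence cAMP detection after 1hr, expressed as 665/615 nm ratio.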

Test [15] addresses D(2) dopamine receptor (Homo sapiens) (UniProt P14416). The experiment in a line: Dopamine D2 receptor (DRD2) small molecule agonists, cell-based qHTS assay (AID 1963594). Note: nearly all actives have a fitted effect of over 35% in size. Put shortly: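 cAMP accumulation in DRD2-HEK293 cells measured by HTRF after 1 h detection; compounds added 10 min before NKH477 (200nM […]) forskolin-analogue stimulation, 30 min at room temperature, with Ro20-1724 present at 0.1 mM final.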

For test [16] the target is unchanged. The experiment in a line: Dopamine D2 receptor (DRD2) small molecule antagonists, cell-based qHTS assay (AID 1963595; active = well fitted inhibition curve with a large enough effect in the signal ratio in the repeat runs, with a control signal flat; the % refers to the signal ratio). Put shortly: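 In this cell-based antagonist screen, compounds act for 10 min at room temperature before a 30 min challenge with 12 nM quinpirole and 200 nM NKH477. cAMP is quantified by HTRF competition in DRD2-HEK293 cells containing 0.1 mM Ro20-1724.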

For test [17], the target named is 5-hydroxytryptamine receptor 2A (Homo sapiens) (UniProt P28223). Kind of test: 5-hydroxytryptamine receptor 2A (HTR2A) small molecule agonists, cell-based qHTS assay (AID 1963587). Note: nearly all actives have a fitted effect of over 30% in size. Put shortly:
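Kinetic calcium-flux fluorescence (2 min, 1 sec intervals) after compound addition in agonist mode. HTR2A-CHO cells were cultured 18 h, then dye-loaded 1 h at 37 C.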

In test [18] the target is Muscarinic acetylcholine receptor M1 (Homo sapiens) (UniProt P11229). The experiment in a line: Cholinergic receptor muscarinic 1 (CHRM1) small molecule antagonists, cell-based qHTS assay (AID 1963588). Note: nearly all actives have a fitted effect of over 40% in size. Put shortly:
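Compounds were tested at 15 concentrations in three independent runs. Dye-loaded CHRM1-CHO cells were exposed 5 min at room temperature before stimulation by acetylcholine added at 50nM. Intracellular calcium was read kinetically on FDSS for 3 min.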

Test [19] shares this target. The experiment in a line: Cholinergic receptor muscarinic 1 (CHRM1) small molecule agonists, cell-based qHTS assay (AID 1963589). Note: nearly all actives have a fitted effect of over 35% in size. Put shortly:
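Cells were plated and incubated 18 h at 37 C/5% CO2, loaded with calcium dye for 1 h at 37 C, then treated with compounds in DMSO. Fluorescence was recorded kinetically at 1 sec intervals.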

Test [20] addresses Beta-2 adrenergic receptor (Homo sapiens) (UniProt P07550). Kind of test: Adrenergic beta2 receptor (ADRB2) small molecule agonists, cell-based qHTS assay (AID 1963593).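 Note: CHO cells stably overexpressing human ADRB2.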 The procedure, abridged: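 CHO cells stably over-expressing ADRB2 were plated overnight at 37C, then dosed with compounds plus a stimulation mix containing 100uM IBMX and 25uM Ro-20-1724 for 0.5hr at room temperature. cAMP was measured by HTRF competition, 1hr.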

7 molecules from PubChem BioAssay (Tox21) can be followed below.

Unmarked numbers belong to inactive results. Records with an inconclusive call do not appear. Calls of active or inactive are those of the source. Unless noted, calls come from the whole dose curve.

Chain of Beta-2 adrenergic receptor (Homo sapiens) (P07550 whole entry, looked up): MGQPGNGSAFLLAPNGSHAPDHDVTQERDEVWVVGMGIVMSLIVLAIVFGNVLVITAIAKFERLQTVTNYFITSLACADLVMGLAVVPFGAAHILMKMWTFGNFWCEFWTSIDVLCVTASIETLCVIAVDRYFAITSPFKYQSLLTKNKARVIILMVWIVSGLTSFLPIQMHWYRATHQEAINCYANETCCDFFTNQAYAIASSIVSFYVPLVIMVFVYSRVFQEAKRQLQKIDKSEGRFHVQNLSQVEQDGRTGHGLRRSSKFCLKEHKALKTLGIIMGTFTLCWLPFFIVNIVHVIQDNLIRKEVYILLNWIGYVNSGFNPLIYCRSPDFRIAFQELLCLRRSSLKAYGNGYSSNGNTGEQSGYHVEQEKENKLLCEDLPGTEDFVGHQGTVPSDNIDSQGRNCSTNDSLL
Chain of 5-hydroxytryptamine receptor 2A (Homo sapiens) (P28223 whole entry, looked up): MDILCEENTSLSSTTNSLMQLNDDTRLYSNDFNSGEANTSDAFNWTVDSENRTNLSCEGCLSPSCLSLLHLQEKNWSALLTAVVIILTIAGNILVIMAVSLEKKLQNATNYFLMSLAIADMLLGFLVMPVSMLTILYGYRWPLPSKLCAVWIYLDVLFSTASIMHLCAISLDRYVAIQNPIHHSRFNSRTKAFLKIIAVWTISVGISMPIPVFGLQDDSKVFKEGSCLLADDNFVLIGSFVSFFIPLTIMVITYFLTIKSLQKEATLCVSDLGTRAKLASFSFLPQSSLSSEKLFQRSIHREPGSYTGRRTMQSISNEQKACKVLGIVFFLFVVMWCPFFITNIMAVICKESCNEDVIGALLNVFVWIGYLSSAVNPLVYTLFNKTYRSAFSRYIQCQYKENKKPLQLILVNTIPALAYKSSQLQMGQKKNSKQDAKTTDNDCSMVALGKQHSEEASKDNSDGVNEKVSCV
Chain of D(2) dopamine receptor (Homo sapiens) (P14416 whole entry, looked up): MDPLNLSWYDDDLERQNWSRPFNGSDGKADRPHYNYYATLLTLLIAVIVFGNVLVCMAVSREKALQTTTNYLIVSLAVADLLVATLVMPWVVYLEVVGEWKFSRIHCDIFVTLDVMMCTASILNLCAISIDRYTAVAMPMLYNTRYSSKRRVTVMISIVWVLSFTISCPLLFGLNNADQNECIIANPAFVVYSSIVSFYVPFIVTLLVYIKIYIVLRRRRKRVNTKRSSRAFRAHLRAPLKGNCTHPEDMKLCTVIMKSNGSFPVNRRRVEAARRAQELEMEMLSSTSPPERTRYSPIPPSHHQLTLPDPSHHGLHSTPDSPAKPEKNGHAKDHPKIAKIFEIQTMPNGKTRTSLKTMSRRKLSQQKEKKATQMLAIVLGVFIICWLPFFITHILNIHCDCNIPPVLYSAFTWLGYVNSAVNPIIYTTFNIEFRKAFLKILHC
Chain of KiSS-1 receptor (Homo sapiens) (Q969F8 whole entry, looked up): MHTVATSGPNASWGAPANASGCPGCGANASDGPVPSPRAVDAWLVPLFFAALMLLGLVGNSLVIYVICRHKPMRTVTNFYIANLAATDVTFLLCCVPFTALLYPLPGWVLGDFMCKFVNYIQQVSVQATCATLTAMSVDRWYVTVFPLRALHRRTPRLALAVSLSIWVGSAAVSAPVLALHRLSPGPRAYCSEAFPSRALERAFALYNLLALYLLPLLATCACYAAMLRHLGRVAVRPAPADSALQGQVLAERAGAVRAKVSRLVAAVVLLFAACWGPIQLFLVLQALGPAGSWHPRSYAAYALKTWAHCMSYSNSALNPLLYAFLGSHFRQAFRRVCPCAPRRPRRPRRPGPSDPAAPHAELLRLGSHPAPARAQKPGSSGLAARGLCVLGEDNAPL
Chain of Gonadotropin-releasing hormone receptor (Homo sapiens) (P30968 whole entry, looked up): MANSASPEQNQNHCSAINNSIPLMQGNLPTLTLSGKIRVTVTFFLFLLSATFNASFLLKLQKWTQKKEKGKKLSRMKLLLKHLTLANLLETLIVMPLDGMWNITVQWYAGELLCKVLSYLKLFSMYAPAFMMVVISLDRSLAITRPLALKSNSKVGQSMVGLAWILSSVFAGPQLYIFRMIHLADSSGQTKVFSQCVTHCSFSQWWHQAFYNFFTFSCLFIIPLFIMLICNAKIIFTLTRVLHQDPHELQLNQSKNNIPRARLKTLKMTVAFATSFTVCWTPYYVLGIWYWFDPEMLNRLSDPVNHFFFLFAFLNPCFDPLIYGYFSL
Chain of Muscarinic acetylcholine receptor M1 (Homo sapiens) (P11229 whole entry, looked up): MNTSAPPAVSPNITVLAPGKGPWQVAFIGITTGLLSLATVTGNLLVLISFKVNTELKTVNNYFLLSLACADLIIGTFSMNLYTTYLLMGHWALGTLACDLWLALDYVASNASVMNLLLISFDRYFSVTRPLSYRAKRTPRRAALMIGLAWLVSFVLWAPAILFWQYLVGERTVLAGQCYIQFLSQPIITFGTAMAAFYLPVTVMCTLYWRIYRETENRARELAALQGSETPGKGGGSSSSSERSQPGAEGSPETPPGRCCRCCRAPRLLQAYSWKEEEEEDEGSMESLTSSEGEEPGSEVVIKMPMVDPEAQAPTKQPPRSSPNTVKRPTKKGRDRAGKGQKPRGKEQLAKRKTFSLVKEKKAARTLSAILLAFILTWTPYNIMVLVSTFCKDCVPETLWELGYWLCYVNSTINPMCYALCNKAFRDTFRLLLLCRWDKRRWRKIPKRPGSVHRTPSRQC

For `CC(=O)CCCCn1c(=O)c2c(ncn2C)n(C)c1=O`, the Potency entry in test [1], in [2], in test [3], in test [6], in test [7] and in [8] was “inactive” in each case. In addition, the Potency result in test [9], in [10], in [11], in [12], in test [13] and in test [14] was “inactive” throughout. Besides, the Potency entry in test [15] and in test [16] was “inactive” in each case. For the same molecule, the result in test [4] and in test [5] was inactive.
`COc1cc2nc(N3CCN(C(=O)C4CCCO4)CC3)nc(N)c2cc1OC` (stereo not drawn): the Potency result in [1], in [2], in test [3], in test [6], in test [7] and in test [8] was “inactive” in each case. The Potency result in [9], in test [10], in [11], in [12], in test [13] and in test [15] was “inactive” throughout. For the same molecule, in test [16], the Potency entry was “inactive”. For the same molecule, the result in [4] and in test [5] was inactive.
As to `CC1COc2c(N3CCN(C)CC3)c(F)cc3c(=O)c(C(=O)O)cn1c23` (stereo not drawn), the Potency result in test [1], in test [2], in [3], in [6], in test [7] and in test [8] was “inactive” throughout. The Potency entry in test [9], in [10], in test [11], in test [13] and in test [16] was “inactive” throughout. Further, the result in test [4] and in test [5] was inactive.
Take `Clc1ccc2n[nH]nc2c1`: the Potency entry in [1], in [2], in test [3], in test [7], in test [8] and in test [9] was “inactive” in each case. In addition, the Potency result in test [10], in test [17], in [18], in test [19], in test [12] and in test [14] was “inactive” throughout. The Potency entry in test [20] and in [16] was “inactive” throughout. Also, the outcome in test [4] and in test [5] was inactive. In addition, the Potency in test [6] is 28.9 µM (active).
Consider `OCCN1CN(CCO)CN(CCO)C1`, for which the Potency entry in [1], in [2], in [3], in test [6], in test [7] and in test [8] was “inactive” in each case. The Potency entry in test [9], in test [10], in test [17], in test [18], in test [19] and in test [12] was “inactive” each time. Moreover, the Potency result in test [14] and in test [15] was “inactive” throughout. The result in [4] and in test [5] was inactive.
In the case of `CC(=O)[C@@]1(O)CC[C@H]2[C@@H]3C[C@H](C)C4=CC(=O)CC[C@]4(C)[C@H]3CC[C@@]21C`, the Potency result in test [1], in [2], in [3], in [6], in test [7] and in test [8] was “inactive” in each case. Moreover, the Potency result in test [9], in [10], in [11], in test [15] and in test [16] was “inactive” throughout. Moreover, the result in [4] and in [5] was inactive.
With `C=CS(=O)(=O)O`, the Potency entry in test [1], in test [2], in test [3], in test [6], in test [7] and in test [8] was “inactive” in each case. Further, the Potency result in test [9], in test [10], in test [17], in [18], in [19] and in test [12] was “inactive” each time. Also, the Potency entry in test [13], in test [14], in test [15] and in test [16] was “inactive” each time. In addition, the result in test [4] and in [5] was inactive.
